# Assay results taken from PubChem BioAssay (Tox21).
# Where “and” joins values, the source holds several entries; their conditions need not be identical. Identical values can stand only once. Inconclusive results are not listed. A call without a number means that no potency is given here. Some structures have more than one record in an assay (separate samples or runs), and their calls can disagree. Calls of active or inactive are those of the source. Unless noted, the call rests on the fitted dose curve; in most records, active means well fitted curve in the direction sought with a large enough effect in the repeat runs; inconclusive means weak or mixed curves; inactive means no such curve, though single readings can be large; an effect the other way counts as inactive or inconclusive.
# Key:
# [1] = qHTS assay for small molecule agonists of the p53 signaling pathway (AID 651631; calls by dose curve; further: nearly all actives have a fitted effect of over 15% in size; further: potency means the concentration at half of the fitted maximal effect)
# Summary of the method: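 Read-out is beta-lactamase FRET fluorescence measured 2 h after substrate addition at room temperature, in HCT-116 cells with a p53 response element-driven reporter exposed to compounds for 16 h at 37 °C.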
# [2] = qHTS assay for small molecules that induce genotoxicity in human embryonic kidney cells expressing luciferase-tagged ATAD5 (AID 651632); further: nearly all actives have a fitted effect of over 15% in size; further: potency means the concentration at half of the fitted maximal effect
# Summary of the method: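 Cells were seeded at 2,000 per well, dosed with compound, and incubated 16 hr at 37C in 5% CO2. Luciferase activity was then quantified after a 30 min room-temperature incubation with Amplite.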
# [3] = qHTS assay for small molecule agonists of the p53 signaling pathway - cell viability (AID 651633; calls by dose curve; further: nearly all actives have a fitted effect of over 30% in size; further: potency means the concentration at half of the fitted maximal effect)
# Summary of the method: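 Viability counter-read: CellTiter-Glo luminescence (30 min, room temperature) in the same p53RE-bla plates. These plates had been exposed to compounds for 16 h at 37 C.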
# [4] = qHTS assay for small molecules that induce genotoxicity in human embryonic kidney cells expressing luciferase-tagged ATAD5 - cell viability (AID 651634; calls by dose curve; further: nearly all actives have a fitted effect of over 25% in size; further: potency means the concentration at half of the fitted maximal effect)
# Summary of the method: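 Cells (HEK293T, luciferase-tagged ATAD5) are seeded at 2,000 per well, dosed with compound or DMSO vehicle, and incubated 15.5 hr at 37C and 5% CO2. CellTiter-Fluor is added for 30 min before fluorescence is measured.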
# [5] = qHTS assay for small molecule disruptors of the mitochondrial membrane potential - cell viability (AID 720634; calls by dose curve; further: nearly all actives have a fitted effect of over 20% in size; further: potency means the concentration at half of the fitted maximal effect)
# Summary of the method: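 Cytotoxicity was measured by ATP quantitation in HepG2 wells that had first been treated with compound for 1 hr and stained with m-MPI dye; CellTiter-Glo incubation was 30 min at room temperature.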
# [6] = qHTS assay to test for compound auto fluorescence at 590 nm (red) in HepG2 cells (AID 720674)
# Summary of the method: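 We screened compounds on adherent HepG2 cells, incubating them for an hour at 37 C in 5% CO2 before reading emission at 590 nm under 540 nm excitation; values reflect equivalence to Rose Bengal sodium fluorescence.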
# [7] = qHTS assay to test for compound auto fluorescence at 535 nm (green) in HepG2 cells (AID 720675)
# [8] = qHTS assay to test for compound auto fluorescence at 460 nm (blue) in HEK293 cells (AID 720678); further: potency means the concentration at half of the fitted maximal effect
# Summary of the method: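 Intrinsic compound fluorescence is recorded in live HEK293 cultures after overnight incubation at 37C, 5% CO2, using excitation 405 nm and emission 460 nm. Values are referenced to triamterene.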
# [9] = qHTS assay to test for compound auto fluorescence at 590 nm (red) in HEK293 cells (AID 720679)
# Summary of the method: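 Red autofluorescence, HEK293 cells: 2,000 cells/well; attach 4-5 hr 37C; add 23 nL cpd or DMSO; incubate o/n 37C 5% CO2; read Ex540/Em590; Rose Bengal sodium reference.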
# [10] = qHTS assay for small molecule disruptors of the mitochondrial membrane potential (AID 720635); further: potency means the concentration at half of the fitted maximal effect
# Summary of the method: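 Mitochondrial membrane potential tracked with Mito-MPS dye, red aggregates (ex 540/em 590 nm) against green monomers (ex 490/em 535 nm). Compound treatment 1 hr at 37C, dye 30 min in HepG2.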
# Tags describe the fitted curve by direction and shape or compound fluorescence and quenching.
SMILES,Potency [1],Potency [2],Potency [3],Potency [4],Potency [5],outcome [6],Potency [7],Potency [8],outcome [9],Potency [10],"fluorescence, relative to Rose Bengal [6]","fluorescence, % of fluorescein control [7]","fluorescence, % of triamterene [8]","fluorescence, % of fluorescent control [9]"
c1ccc2n[nH]nc2c1,inactive,inactive,inactive,inactive,inactive,inactive,inactive,inactive,inactive,,,,,
CC1=C(C=O)C(C)(C)CC=C1,inactive,inactive,inactive,inactive,inactive,inactive,,inactive,inactive,,,,,
CCOc1ccccc1C(N)=O,inactive,inactive,inactive,inactive,inactive,inactive,,inactive,inactive,,,,,
Cc1scc2c1N(C(=O)CN1CCN(C)CC1)c1ccccc1NC2=O,inactive,inactive,inactive,inactive,inactive,inactive,inactive,inactive,inactive,,,,,
CCN(CC)c1ccc2c(C)cc(=O)oc2c1,30.9 µM (active) and 27.3 µM (active),inactive,inactive,inactive,,inactive,inactive,39.8 µM [fluorescent] (active),inactive,,,,,
NCCO,inactive,inactive,inactive,inactive,inactive,inactive,inactive,inactive,inactive,,,,,
COC(=O)[C@H]1[C@H]2C[C@@H]3c4[nH]c5cc(OC)ccc5c4CCN3C[C@H]2C[C@@H](OC(=O)c2cc(OC)c(OC)c(OC)c2)[C@@H]1OC,inactive,inactive,inactive,inactive,inactive,inactive,inactive,inactive,inactive,,,,,
Cc1ccnc2c1NC(=O)c1cccnc1N2C1CC1,inactive,inactive,inactive,inactive,inactive,inactive,inactive,inactive,inactive,,,,,
COC(=O)c1cccc(C(=O)OC)c1,inactive,inactive,inactive,inactive,inactive,inactive,inactive,inactive,inactive,,,,,
C=CS(=O)(=O)O,inactive,inactive,inactive,inactive,inactive,inactive,,inactive,inactive,,,,,
CC(C)(C)c1ccccc1,inactive,inactive,inactive,inactive,inactive,inactive,,inactive,inactive,,,,,
CC[C@H]1CN2CCc3cc(OC)c(OC)cc3[C@@H]2C[C@@H]1C[C@H]1NCCc2cc(OC)c(OC)cc21,0.0387 µM (active),inactive,inactive,168 nM (active) and 194 nM (active),inactive,inactive,inactive,inactive,inactive,,,,,
CCc1ccc(C(c2ccc(CC)cc2)C(Cl)Cl)cc1,inactive,inactive,inactive,inactive,inactive,inactive,inactive,inactive,inactive,,,,,
O=C(O)CP(=O)(O)O,inactive,inactive,inactive,inactive,inactive,inactive,,inactive,inactive,,,,,
COC(c1ccccc1)(c1ccccc1)[C@H](Oc1nc(C)cc(C)n1)C(=O)O,inactive,inactive,inactive,inactive,inactive,inactive,,inactive,inactive,,,,,
Cc1cccc2n[nH]nc12,inactive,inactive,inactive,inactive,inactive,inactive,,inactive,inactive,,,,,
O=Cc1ccc(Cl)cc1,inactive,inactive,inactive,inactive,inactive,inactive,inactive,inactive,inactive,,,,,
CC(=O)N[C@@H](CS)C(=O)O,inactive,inactive,inactive,inactive,inactive,inactive,inactive,inactive,inactive,,,,,
COc1cc(C(=S)N2CCOCC2)ccc1O,inactive,inactive,inactive,inactive,inactive,inactive,,inactive,inactive,,,,,
CNC1(C)C2CCC(C2)C1(C)C (stereo unspecified),inactive,inactive,inactive,inactive,inactive,inactive,inactive,inactive,inactive,,,,,
CC(C(O)c1ccc(O)cc1)N1CCC(Cc2ccccc2)CC1 (stereo unspecified),inactive,inactive,inactive,inactive,inactive,inactive,inactive,inactive,inactive,,,,,
Cc1cc(Cc2cc(C)cc(C(C)(C)C)c2O)c(O)c(C(C)(C)C)c1,30.6 µM (active),inactive,13.8 µM (active) and 17.2 µM (active),61.4 µM (active) and 61.1 µM (active),,inactive,inactive,inactive,inactive,1.23 µM (active) and 1.09 µM (active),,,,
CC[C@@H](N)CO,inactive,inactive,inactive,inactive,inactive,inactive,inactive,inactive,inactive,,,,,
CC(C)(C)NCC(O)c1cc(O)cc(O)c1 (stereo unspecified),inactive,inactive,inactive,inactive,inactive,inactive,inactive,inactive,inactive,,,,,
CC1=CC(=O)c2ccccc2C1=O,38.6 µM (active),inactive,24.3 µM (active),inactive,inactive and 54.5 µM (active),inactive,,inactive,inactive,,,,,

SMILES,Potency [1],Potency [2],Potency [3],Potency [4],Potency [5],outcome [6],Potency [7],Potency [8],outcome [9],Potency [10],"fluorescence, relative to Rose Bengal [6]","fluorescence, % of fluorescein control [7]","fluorescence, % of triamterene [8]","fluorescence, % of fluorescent control [9]"
O=C(O)c1cn(-c2ccc(F)cc2)c2cc(N3CCNCC3)c(F)cc2c1=O,inactive,inactive,inactive,inactive,inactive,inactive,inactive,inactive,inactive,,,,,
C[N+]1([O-])CCOCC1,inactive,inactive,inactive,inactive,inactive,inactive,inactive,inactive,inactive,,,,,
Oc1c(Cl)cc(Cl)c(Cl)c1Cc1c(O)c(Cl)cc(Cl)c1Cl,13.3 µM (active) and 9.66 µM (active) and 54.5 µM (active),inactive,1.88 µM (active) and 68.4 µM (active) and 12.2 µM (active),6.68 µM (active) and 2.72 µM (active) and 1.93 µM (active),,inactive,inactive,inactive,inactive,,,,,
O=Nc1ccc(Nc2ccccc2)cc1,27.4 µM (active),,,48.8 µM (active),,inactive,,inactive,inactive,21.8 µM (active),,,,
CCOc1ccc2c(c1)C(C)=CC(C)(C)N2,,inactive,inactive,inactive,inactive,inactive,inactive,inactive,inactive,inactive,,,,
N[C@@H]1CONC1=O,,inactive,inactive,inactive,inactive,inactive,inactive,inactive,inactive,inactive,,,,
CCCOC(=O)c1cc(O)c(O)c(O)c1,,inactive,inactive,inactive,inactive,inactive,,inactive,inactive,23.7 µM (active) and 48.3 µM (active) and 48.6 µM (active),,,,
CCCCN(CCO)CCCC,,inactive,inactive,inactive,inactive,inactive,inactive,inactive,inactive,,,,,
CCCN[C@H]1CCc2nc(N)sc2C1,inactive,,inactive,inactive,inactive,inactive,inactive,inactive,inactive,inactive,,,,
COc1ccc(COC(C)=O)cc1,,inactive,inactive,inactive,inactive,inactive,inactive,inactive,inactive,inactive,,,,
CCCCCCC(O)CCCCCCCCCCC(=O)O (stereo unspecified),,inactive,inactive,inactive,inactive and 54.5 µM (active),inactive,inactive,inactive,inactive,inactive and 54.5 µM (active),,,,
CC(N)=O,,inactive,inactive,inactive,inactive,inactive,inactive,inactive,inactive,inactive,,,,
Nc1ccc2cc3ccccc3cc2c1,,27.8 µM (active),inactive,inactive,inactive,inactive,,44.7 µM [fluorescent] (active),inactive,1.39 µM (active) and 1.37 µM (active),,,,
O,inactive,,inactive,inactive,inactive,inactive,inactive,inactive,inactive,,,,,
Clc1ccc2c(c1)C(N1CCNCC1)=Nc1ccccc1O2,,inactive,inactive,inactive,inactive,inactive,inactive,inactive,inactive,,,,,
NC12CC3CC(CC(C3)C1)C2,,inactive,inactive,inactive,inactive,inactive,inactive,inactive,inactive,,,,,
COC(=O)/C=C/c1ccccc1,,inactive,inactive,inactive,inactive,inactive,inactive,inactive,inactive,,,,,
CC(=O)C1=C(C)[C@@H]2C[C@@]3(C1)[C@H](C)CC[C@H]3C2(C)C,inactive,inactive,inactive,inactive,,inactive,inactive,inactive,inactive,,,,,
COc1nc(C)nc(Cl)c1NC1=NCCN1,,inactive,inactive,inactive,inactive,,,,,inactive,0.0093% [at 18.6 µM] (inactive),-0.17% [at 18.6 µM] (inactive),0.0425% [at 18.6 µM] (inactive),-0.0076% [at 18.6 µM] (inactive)
CC(C)(c1ccccc1)c1ccc(Nc2ccc(C(C)(C)c3ccccc3)cc2)cc1,,inactive,inactive,inactive,inactive,inactive,,inactive,inactive,21.7 µM (active) and 27.3 µM (active),,,,
CC(C)CCOC(=O)c1ccc(N(C)C)cc1,inactive,13.3 µM (active),inactive,inactive,,inactive,inactive,inactive,inactive,,,,,
CCn1c2ccccc2c2cc(N)ccc21,,inactive,inactive,inactive,inactive,inactive,inactive,inactive,inactive,27 µM (active) and 24.3 µM (active) and 7.7 µM (active),,,,
CC(C)(C)NC(=O)[C@@H]1CN(Cc2cccnc2)CCN1C[C@@H](O)C[C@@H](Cc1ccccc1)C(=O)N[C@H]1c2ccccc2C[C@H]1O,inactive,,,,13.3 µM (active) and inactive,inactive,,inactive,inactive,,,,,
CCC(=O)/C=C/C1C(C)=CCCC1(C)C (stereo unspecified),,inactive,inactive,inactive,inactive,inactive,inactive,inactive,inactive,,,,,
CC[C@]1(O)C[C@@H]2CN(CCc3c([nH]c4ccccc34)[C@@](C(=O)OC)(c3cc4c(cc3OC)N(C)[C@H]3[C@@](O)(C(=O)OC)[C@H](OC(C)=O)[C@]5(CC)C=CCN6CC[C@]43[C@@H]65)C2)C1,0.0422 µM (active),1.19 µM (active) and 266 nM (active),,133 nM (active) and 168 nM (active),inactive,inactive,inactive,inactive,inactive,1.88 µM (active) and 944 nM (active),,,,
